# Experimental data: PubChem BioAssay (EPA / NIEHS)
# Inconclusive results are not listed. Active and inactive are the calls of the source. How the source made its calls: active means hit-call score of the fitted dose curve at least 0.9, where 1 is the maximum; inconclusive means response in the unintended direction; inactive means score below 0.9.
# Test: ATG_XTT_Cytotoxicity: Cytotoxicity Assessment in the Attagene TRANS-FACTORIAL HepG2 Assay (AID 2283584);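 on AC50: cells exposed to compound for 24 h before reading; active means loss of viability signal versus DMSO baseline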
# Summary of the method: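 Viability endpoint from XTT after 24 h chemical exposure of reporter-transfected human HepG2 liver cells; signal loss fitted relative to DMSO negative control.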
Compound,outcome,AC50
CNC(=O)N(C)c1nc2ccccc2s1,inactive,–
O=c1[nH]c(=O)n(Cl)c(=O)n1Cl,inactive,–
O=S(=O)(C(Cl)(Cl)Cl)C(Cl)(Cl)Cl,–,36.7 µM (active)
Cc1ccc2nc3sc(=O)sc3nc2c1,inactive,–
ClCCN1CCOCC1,inactive,–
C[C@]12CC[C@@H](O)C[C@@H]1CC[C@@H]1[C@@H]2CC[C@]2(C)C(=O)CC[C@@H]12,inactive,–
